AF4-AF9 inh: MLL-AF4/AF9 protein interaction inhibition; AlphaScreen, biotin-AF4 peptide binding to FLAG-AF9; P42568; inhibition, % at 10 µM; AID 651704; hit rate 0.47% among 350,000;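 active = every replicate reaching a set inhibition limit, whatever the replicate mean, cut at about 25% in these data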;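 also: 0% = plate neutral control median and 100% = total signal loss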
NSD2 inh: blocks human histone methyltransferase NSD2; O96028; NSD2 peptide methylation, AlphaScreen, 120 min; inhibition, % at 12.5 µM; hit rate 0.54% among 310,000; AID 743445; in the data active = inhibition above about 50%
rRNA inh HTS: inhibits bacterial ribosomal RNA function over humanized ribosomes; E. coli WT GFP vs humanized-ribosome RFP mutants, fluorescence, 24 h; stronger effect = lower value; DMSO median 0, no signal -100; GFP signal change (wild-type ribosome), % (test concentration not listed); hit rate 1.6% among 350,000; AID 720706;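 active = significant combined selectivity score with lowered wild-type GFP, culture density cut under 30%, mutant RFP and density less affected; inactive = any of these conditions unmet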
RAD52 inh: inhibitors of human RAD52 DNA annealing | recombinant RAD52 DNA annealing, FRET fluorescence | hit rate 0.46% among 360,000 | inhibition, % at 18.7 µM | P43351;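 active = every replicate showing at least 50% inhibition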
Target sequence (P43351 whole entry, looked up): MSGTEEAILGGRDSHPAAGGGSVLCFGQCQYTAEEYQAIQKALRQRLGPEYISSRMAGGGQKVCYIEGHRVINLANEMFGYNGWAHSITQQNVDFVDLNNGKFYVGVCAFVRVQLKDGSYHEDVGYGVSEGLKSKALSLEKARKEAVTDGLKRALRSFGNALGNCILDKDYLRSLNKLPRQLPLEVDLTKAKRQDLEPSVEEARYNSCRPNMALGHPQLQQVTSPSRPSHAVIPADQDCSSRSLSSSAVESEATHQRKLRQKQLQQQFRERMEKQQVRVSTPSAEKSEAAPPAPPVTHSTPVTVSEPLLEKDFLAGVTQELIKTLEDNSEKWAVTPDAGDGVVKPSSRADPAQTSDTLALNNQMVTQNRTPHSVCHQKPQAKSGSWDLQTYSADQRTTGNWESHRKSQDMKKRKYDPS
CASP6 VEID inh: caspase-6 (human) enzyme inhibition. P55212. purified caspase-6, Z-VEID-R110 cleavage fluorescence. inhibition, % at 12.5 µM. hit rate 0.53% among 350,000;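 active = mean inhibition across replicates at least about 35%, with every replicate also reaching that limit, limit read from the data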;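 also: 0% = median of neutral control wells and 100% = no fluorescence left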
* = called active by the depositor. Most compounds without a hit are left out; they make up all but 2.5% or so of the library.

Results for O=C1c2ccccc2NC(c2ccc(-c3ccc(F)cc3)o2)N1O (centres undefined) ?
AF4-AF9 inh: -17.8; rRNA inh HTS: 5.4; RAD52 inh: -41.8

How did CON(C)C(=O)[C@H]1C[C@@H]2[C@H](C[C@@H](c3ccccc3)[C@H]1C)N(c1ccc(F)cc1)C(=O)N2CCCOc1ccccc1 do in these assays?
AF4-AF9 inh: -4.3; rRNA inh HTS: 8.8; RAD52 inh: -41.6; CASP6 VEID inh: -2.3

How did CC(C)CN1C(=O)NC2(CCCc3ccccc32)C1=O (centres undefined) do in these assays?
AF4-AF9 inh: -0.4; NSD2 inh: 24.5; rRNA inh HTS: -0.4; RAD52 inh: -8.2; CASP6 VEID inh: 40.1*

What do the screens show for `C[C@@H]1CCCCO[C@H](CN(C)Cc2ccccc2)[C@@H](C)CN([C@@H](C)CO)C(=O)c2cc(NS(=O)(=O)c3ccc(Cl)cc3)ccc2O1`?
AF4-AF9 inh: 5.5; rRNA inh HTS: -12.8; RAD52 inh: 64.0*; CASP6 VEID inh: -1.2

What do the screens show for `Cc1nnc(NC(=O)CSc2nnc(CCNC(=O)c3ccccc3F)n2C)s1`?
AF4-AF9 inh: 42.3*; NSD2 inh: 0.3; RAD52 inh: -11.4; CASP6 VEID inh: -0.6

Results for C#CCN1[C@H](/C=C/C2CC2)[C@H](Cc2ccccc2)OC(=O)[C@@H]1Cc1ccccc1 ?
AF4-AF9 inh: 0.4; RAD52 inh: 6.7; CASP6 VEID inh: 8.1

How did O=C(C[C@H]1CC[C@H]2[C@@H](COC[C@H](O)CN2S(=O)(=O)c2ccccc2)O1)NCc1ccc(-c2ccccc2)cc1 do in these assays?
AF4-AF9 inh: 20.9; rRNA inh HTS: -8.7; RAD52 inh: 91.9*; CASP6 VEID inh: -11.0

How did CO[C@@H]1CN(C)C(=O)c2cc(NS(C)(=O)=O)ccc2OC[C@H](C)N(CC2CCCCC2)C[C@H]1C do in these assays?
AF4-AF9 inh: -0.3; rRNA inh HTS: -7.4; RAD52 inh: 11.7

What do the screens show for `COC(=O)c1sc(=S)n(Cc2ccccc2)c1C`?
AF4-AF9 inh: 0.1; NSD2 inh: -2.3; rRNA inh HTS: -24.2*; RAD52 inh: -9.7; CASP6 VEID inh: -0.4

What do the screens show for `COc1ccc(-c2nc3ccc(Br)cn3c2Cc2cccc(Cl)c2)cc1OC`?
AF4-AF9 inh: 0.2; rRNA inh HTS: -27.2*; RAD52 inh: 0.3; CASP6 VEID inh: -2.4

Results for O=C1OC(Oc2ccccc2)(c2ccccc2)c2ccccc21 (centres undefined) ?
NSD2 inh: -9.4

What do the screens show for `CC(=O)N1[C@H](CO)[C@H]2c3ccccc3N(C(=O)c3ccccc3)C[C@H]21`?
AF4-AF9 inh: -1.3; rRNA inh HTS: 1.6; RAD52 inh: -7.6; CASP6 VEID inh: 1.5

Results for COCC#Cc1ccc([C@@H]2[C@@H](CO)N3CCCCN(C(=O)CN(C)C)C[C@@H]23)cc1 ?
AF4-AF9 inh: -2.3; rRNA inh HTS: 6.6; RAD52 inh: -9.8; CASP6 VEID inh: -1.1

Results for COc1ccc(NC(=O)Nc2ccc3c(c2)C(=O)N([C@H](C)CO)C[C@H](C)[C@@H](CN(C)S(=O)(=O)c2cn(C)cn2)OCCCC[C@@H](C)O3)cc1 ?
rRNA inh HTS: -0.3

What do the screens show for `COC(=O)C1=C(C)OC(N)=C(C#N)C1c1ccccc1` (centres undefined)?
NSD2 inh: 0.8

How did CCC(C(=O)NCCc1ccc(C)cc1)n1nc(C)c2c(C)n(-c3ccccc3)nc2c1=O (centres undefined) do in these assays?
AF4-AF9 inh: 1.1; NSD2 inh: -0.1; rRNA inh HTS: -21.4*; RAD52 inh: -6.9; CASP6 VEID inh: 3.3

What do the screens show for `Cc1ccc(C(=O)Nc2ccccc2-c2ccccc2)o1`?
NSD2 inh: 2.2

Results for Cn1c(SCC(=O)NC2CCCCC2)nnc1-c1ccccn1 ?
AF4-AF9 inh: -1.6; NSD2 inh: -2.4; rRNA inh HTS: 2.4; RAD52 inh: -8.8; CASP6 VEID inh: 39.4*

What do the screens show for `O=C(O)c1cccc(N2C(=O)c3ccc(Oc4ccc(Cl)cc4)cc3C2=O)c1`?
AF4-AF9 inh: -3.7; NSD2 inh: -5.7; rRNA inh HTS: -36.2*; RAD52 inh: -89.3; CASP6 VEID inh: -0.4

How did COc1ccc(NC(=O)Nc2ccc3c(c2)[C@@H]2C[C@@H](CC(=O)N4CCOCC4)O[C@@H](CO)[C@@H]2O3)cc1 do in these assays?
rRNA inh HTS: 0.1

What do the screens show for `COc1ccc(S(=O)(=O)N2CCC(O)(c3ccc(Cl)cc3)CC2)cc1OC`?
AF4-AF9 inh: -0.8; NSD2 inh: 17.8; rRNA inh HTS: -23.6*; RAD52 inh: -4.0; CASP6 VEID inh: -1.0

What do the screens show for `COc1ccc(-c2cn(CC(=O)N3CCN(C)CC3)nn2)cc1OC`?
AF4-AF9 inh: -4.2; RAD52 inh: 5.9; CASP6 VEID inh: -15.8

What do the screens show for `COc1ccc2c(c1)c(CCN1C(=O)c3ccccc3C1=O)cn2C(=O)c1ccco1`?
AF4-AF9 inh: -6.4; NSD2 inh: 1.1; rRNA inh HTS: 11.1; RAD52 inh: -18.3; CASP6 VEID inh: 37.7*

How did COc1ccc(O)c(/C=N/NC(=S)NCCc2ccccc2)c1 do in these assays?
AF4-AF9 inh: 2.0; NSD2 inh: 5.5; rRNA inh HTS: -39.1; RAD52 inh: -3.3; CASP6 VEID inh: 8.7

How did COc1ccc(NC(=O)N2[C@@H]3CNC[C@H]2C3c2ccc(-c3ccc(OC)cc3)cc2)cc1 (some centres undefined) do in these assays?
AF4-AF9 inh: 2.7; rRNA inh HTS: 4.4; RAD52 inh: 2.3; CASP6 VEID inh: -0.9

Results for C[C@@H]1CCCCO[C@H](CN(C)Cc2ccncc2)[C@H](C)CN([C@@H](C)CO)C(=O)c2cc(NC(=O)CCCN(C)C)ccc2O1 ?
AF4-AF9 inh: -5.6; rRNA inh HTS: 4.6; RAD52 inh: -15.2; CASP6 VEID inh: -3.8

How did O=C1Nc2cc(Cl)cnc2N2CCCC12 (centres undefined) do in these assays?
AF4-AF9 inh: 3.5; rRNA inh HTS: 8.6; RAD52 inh: -18.4; CASP6 VEID inh: 39.7*

How did O=C(/C=C/c1cccc(Br)c1)c1ccc2c(c1)OCO2 do in these assays?
AF4-AF9 inh: -15.1; NSD2 inh: 4.7; rRNA inh HTS: -41.0; RAD52 inh: -10.5; CASP6 VEID inh: 2.4

What do the screens show for `S=C(NC1CC1)SCc1ccco1`?
AF4-AF9 inh: 0.4; NSD2 inh: -1.6; rRNA inh HTS: 15.8; RAD52 inh: -15.0; CASP6 VEID inh: 53.2*

How did Cc1noc(C)c1S(=O)(=O)N(C)C[C@H]1Oc2ccc(NC(=O)CCCCCC(=O)Nc3ccccc3N)cc2CC(=O)N([C@@H](C)CO)C[C@@H]1C do in these assays?
AF4-AF9 inh: -1.2; rRNA inh HTS: 4.0; RAD52 inh: 12.1; CASP6 VEID inh: -1.6

What do the screens show for `Cc1noc(C)c1NC(=O)Nc1ccc2c(c1)C(=O)N([C@@H](C)CO)C[C@@H](C)[C@@H](CN(C)Cc1ccccc1)OCCCC[C@H](C)O2`?
AF4-AF9 inh: 0.0; rRNA inh HTS: -3.1; RAD52 inh: 3.4; CASP6 VEID inh: 0.2

How did COc1cc(/C=C2\SC(=O)N(c3ccc(Cl)cc3)C2=O)cc([N+](=O)[O-])c1O do in these assays?
AF4-AF9 inh: 8.9; rRNA inh HTS: -3.4; RAD52 inh: -9.4; CASP6 VEID inh: 3.9

Screening data from PubChem.
